From the supplement of paper PMC6555819

What was measured:
Assay in all cases: PBM binding z-score (relative to random genomic background probes); higher = stronger binding; sequences stand for … in GC…GCGATTGACAGCGTAGAATGAAGG
[1] = test system: FXR:RXRa (NR concentration 270 nM, RXRa partner concentration 90 nM)
In short: (§1)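 Scanned fluorescence from custom Agilent 4×180K protein-binding microarrays was regression-normalized. Binding z-scores use random background probes as reference. Ligand-free nuclear receptor dimers were incubated on the arrays for 1 h and detected with antibodies against each partner (one per run).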

[2] = test system: LXRa:RXRa (NR concentration 270 nM, RXRa partner concentration 90 nM)
In short: as §1

[3] = test system: LXRa homodimer (NR concentration 270 nM)
In short: as §1

[4] = test system: LXRb homodimer (NR concentration 270 nM)
In short: as §1

[5] = test system: PPARa:RXRa (NR concentration 270 nM, RXRa partner concentration 90 nM)
In short: as §1

[6] = test system: PPARg:RXRa (NR concentration 180 nM, RXRa partner concentration 90 nM)
In short: as §1

[7] = test system: PPARg:RXRa 270nM:90nM, anti-RXR (NR concentration 270 nM, RXRa partner concentration 90 nM)
In short: as §1

[8] = test system: PPARg:RXRa 30nM:10nM, anti-RXR (NR concentration 30 nM, RXRa partner concentration 10 nM)
In short: as §1

[9] = test system: PPARg:RXRa 90nM:30nM, anti-RXR (NR concentration 90 nM, RXRa partner concentration 30 nM)
In short: as §1

[10] = test system: PPARg:RXRa DBDmut IVT, anti-RXR (DBD mutation: RXRa K156A/R161A, NR concentration 270 nM, RXRa partner concentration 90 nM)
In short: as §1

[11] = test system: PPARg:RXRa IVT, anti-PPARg (NR concentration 270 nM, RXRa partner concentration 90 nM)
In short: as §1

[12] = test system: PPARg DBDmut:RXRa IVT, anti-PPARg (DBD mutation: PPARg1 K132A/R137A, NR concentration 270 nM, RXRa partner concentration 90 nM)
In short: as §1

[13] = test system: PPARg DBDmut IVT, anti-PPARg (DBD mutation: PPARg1 K132A/R137A, NR concentration 270 nM)
In short: as §1

[14] = test system: PPARg homodimer (NR concentration 180 nM)
In short: as §1

[15] = test system: PXR:RXRa (NR concentration 270 nM, RXRa partner concentration 90 nM)
In short: as §1

[16] = test system: PXR homodimer (NR concentration 270 nM)
In short: as §1

[17] = test system: RARa:RXR (NR concentration 270 nM, RXRa partner concentration 90 nM)
In short: as §1

[18] = test system: RARa homodimer (NR concentration 270 nM)
In short: as §1

[19] = test system: RARb:RXRa (NR concentration 270 nM, RXRa partner concentration 90 nM)
In short: as §1

| Sequence | PBM binding z-score [1] | PBM binding z-score [2] | PBM binding z-score [3] | PBM binding z-score [4] | PBM binding z-score [5] | PBM binding z-score [6] | PBM binding z-score [7] | PBM binding z-score [8] | PBM binding z-score [9] | PBM binding z-score [10] | PBM binding z-score [11] | PBM binding z-score [12] | PBM binding z-score [13] | PBM binding z-score [14] | PBM binding z-score [15] | PBM binding z-score [16] | PBM binding z-score [17] | PBM binding z-score [18] | PBM binding z-score [19] |
| --- | --- | --- | --- | --- | --- | --- | --- | --- | --- | --- | --- | --- | --- | --- | --- | --- | --- | --- | --- |
| AGTCAAAGTTCATCAAGGTAACGTAAGATATGCT | 6.08 | 5.78 | 4.24 | 1.31 | 4.64 | 6.46 | 6.38 | 3.52 | 5.75 | 0.277 | 3.34 | 1.59 | 1.26 | 3.05 | 5.4 | 9.31 | 4.3 | 2.24 | 4.9 |
| CGTCAAAGTTCATGGTAACGTAACAGAAAGCAGC | 6.57 | 5.67 | 3.17 | 1.2 | 4.95 | 5.02 | 5.36 | 2.39 | 4.08 | 0.9 | 2.06 | 1.17 | 1.03 | 3.91 | 4.52 | 2.84 | 3.68 | 1.6 | 5 |
| CGTCAAAGTTCAAGGTAAAGTAACAGAAAGCAGC | 5.75 | 5.37 | 2.35 | 0.837 | 4.4 | 4.51 | 5.07 | 2.5 | 3.89 | 0.433 | 1.82 | 0.69 | 0.346 | 2.5 | 3.99 | 2.2 | 3.47 | 1.3 | 4.95 |
| CCTACTGGGCCGAGGTCATTGATCAGTCAAAGCA | 4.08 | 3.71 | 1.15 | -0.228 | 3.96 | 3.02 | 3.38 | 0.749 | 2.52 | 1.55 | 2.71 | -0.758 | -1.27 | 2.05 | 4.62 | 2.49 | 4.33 | -0.11 | 3.19 |
| ATCGAAAGGTCGAGTTGAGTATAGAGAAAGGGAA | 4.54 | 3.84 | 0.29 | 1.04 | 4.32 | 2.44 | 2.9 | 0.961 | 2.07 | -0.0281 | 1.21 | 0.792 | 0.196 | 1.65 | 2.74 | 0.316 | 3.29 | 0.834 | 3.88 |
| GCTTACGGGTCAAAAGTTATAGCATGAATAGAAT | 5.09 | 3.43 | 0.0533 | 0.409 | 5.64 | 6.49 | 6.55 | 4.03 | 6.2 | 3.77 | 3.87 | 1.08 | 1.18 | 1.4 | 2.94 | 0.168 | 3.7 | 0.546 | 3.16 |
| CCTAGTTGGTCAAGGTCACGCACGCTATAGGTAC | 4.95 | 4.55 | 2.22 | 0.524 | 4.31 | 3.69 | 4.15 | 1.96 | 3 | 2.54 | 3.78 | 0.403 | 0.558 | 3.73 | 4.64 | 2.27 | 4.99 | 2.21 | 4.31 |
| AGAATGAGGTTAGCAAAGATCAGGGAAACGCTTG | 0.688 | 1.07 | -0.0125 | -0.163 | 1.79 | 1.02 | 0.909 | 0.0816 | 0.6 | 2.18 | 1.55 | 0.688 | 0.613 | -0.323 | 0.442 | -0.147 | 0.623 | 0.53 | 1.46 |
| ATCGAAAGGTCGTGAGGTGAGTTTACAGAAAGGC | 5.54 | 4.05 | 0.339 | 0.313 | 5.21 | 4 | 4.18 | 1.98 | 3.05 | 0.311 | 2.19 | 0.802 | 0.81 | 2.01 | 4.1 | 1.52 | 4.59 | 0.718 | 4.08 |
| TTACCAAGGTGAACTGAGGTCGTTGATCCAACTC | 3.33 | 4.31 | 1.34 | -0.359 | 3.46 | 2.14 | 2.3 | 0.857 | 1.7 | 2.89 | 3.47 | 0.972 | 0.996 | 1.32 | 6.12 | 1.94 | 3.7 | -0.75 | 2.43 |
| CCTAGATGGTCAGGAGGTCACACACCGGATATGA | 3.84 | 3.42 | 2 | 0.565 | 4.14 | 3.01 | 3.58 | 1.24 | 2.41 | 1.16 | 2.88 | 0.417 | 0.0962 | 3.94 | 4.14 | 1.76 | 4.94 | 2.24 | 3.54 |
| CGTCCAAGGTAAATGCTAGGTCAGTGAAAGCATT | 0.57 | 1.38 | 0.935 | -0.419 | 0.673 | -0.228 | -0.117 | -0.486 | -0.493 | 0.714 | 0.881 | -1.05 | -0.95 | 0.424 | 0.128 | -0.305 | 0.803 | -0.343 | 1.61 |
| CCTAGTTGGTCAAGGTCCCACACGCTATAGGTAC | 0.27 | 0.395 | 0.55 | -0.02 | 0.398 | 0.782 | 0.497 | -0.0168 | 0.409 | 1.11 | 1.17 | -0.0918 | 0.474 | 1.59 | 0.0607 | 0.41 | 0.436 | 0.884 | 1.29 |
| CCTTACGGGTCAAGGTTATACCACGGGTGGTACG | 5.46 | 3.7 | 0.309 | 0.0291 | 4.99 | 4.6 | 4.47 | 1.63 | 3.83 | 1.19 | 3.53 | -0.379 | -0.205 | 3.33 | 3.49 | 0.498 | 4.11 | 1.71 | 4.21 |
